Among the test systems are NCI-H23 lung; NCI-H226 lung; NCI-H322M lung; HOP-62 NSCLC; NCI-H460 lung; HOP-92 NSCLC; NCI-H522 lung; A549/ATCC NSCLC; 786-0 renal; COLO 205 colon; DU-145 prostate; K-562 leukemia; MALME-3M melanoma; MDA-MB-231 breast; RXF 393 renal; SF-268 CNS; SF-295 CNS; SF-539 CNS; UACC-257 melanoma; M14 melanoma.
What all share (assay): NCI-60 one-dose screen, 48 h (100 = growth as untreated, 0 = no growth, -100 = all killed)
Conditions in all cases: 10 µM unless noted

The panel holds about 83,000 compounds, 20% with a hit somewhere; the sample as a whole holds those more often.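 Testing used 96-well plates and a 48-hour single-concentration exposure. Example: -40 means 40% of the starting cells died.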 A number with no mark means an inactive call. Calls of active or inactive are those of the source. Rule for the calls: active = growth percent below 10; inactive = the rest.

As for `O=C(CN1C(=O)c2ccccc2S1(=O)=O)Nc1nc(-c2cc3ccccc3oc2=O)cs1`, the growth with NCI-H23 lung is 110%; in the test on NCI-H226 lung, 94.4%; with NCI-H322M lung, 97.3%; with HOP-62 NSCLC, 105%; in the test on NCI-H460 lung, 105%; in the test on HOP-92 NSCLC it was 96.4%. Besides, the growth was 92.2% in the test on NCI-H522 lung; 104% with A549/ATCC NSCLC; 91.8% in the test with 786-0 renal; 117% in the test on COLO 205 colon; 108% in the test on DU-145 prostate; 100% in the test with K-562 leukemia. The growth with MALME-3M melanoma is 101%; in the test with MDA-MB-231 breast it was 114%; with RXF 393 renal it was 105%; with SF-268 CNS it was 95.7%; in the test with SF-295 CNS, 102%; in the test with SF-539 CNS it was 95.8%. The figures for the growth in the test with UACC-257 melanoma and in the test on M14 melanoma were 99.8% and 106%, respectively.

For `Nc1ncc(-c2ccc3ncnc(N4CCc5cc(F)c(Cl)cc54)c3c2)cc1C(F)(F)F`, the growth is 47.6% in the test on NCI-H23 lung; 28.3% in the test with NCI-H226 lung; 19.8% with NCI-H322M lung; 33.1% in the test on HOP-62 NSCLC; 28.2% with NCI-H460 lung; 10.1% with HOP-92 NSCLC. Moreover, the growth in the test on NCI-H522 lung is 20.3%; in the test with A549/ATCC NSCLC, 21.4%; in the test on 786-0 renal, 15.8%; with COLO 205 colon, 41.8%; in the test with DU-145 prostate, 33.5%; in the test with K-562 leukemia, 15%. The growth in the test with MALME-3M melanoma was 13.6%; in the test with MDA-MB-231 breast, 23.9%; in the test on RXF 393 renal it was -33.6% (active); in the test with SF-268 CNS, 34.1%; in the test with SF-295 CNS, 26%; in the test on SF-539 CNS, 8.36% (active). In addition, the growth is 48.2% in the test with UACC-257 melanoma and 33.8% with M14 melanoma.

As for `O=[N+]([O-])c1ccc(Oc2cccc3c(Oc4ccc([N+](=O)[O-])cc4[N+](=O)[O-])cccc23)c([N+](=O)[O-])c1`, the growth in the test with NCI-H23 lung was 75.3%; in the test with NCI-H226 lung, 83.9%; in the test on NCI-H322M lung, 92.4%; in the test with HOP-62 NSCLC, 79.6%; in the test with NCI-H460 lung, 93.4%; with HOP-92 NSCLC it was 62%. Further, the growth is 74.6% with NCI-H522 lung; 83% in the test on A549/ATCC NSCLC; 108% in the test on 786-0 renal; 102% with COLO 205 colon; 107% in the test with DU-145 prostate; 95.1% with K-562 leukemia. Besides, the growth was 105% with MALME-3M melanoma; 63.7% with MDA-MB-231 breast; 96.4% in the test with RXF 393 renal; 85% in the test with SF-268 CNS; 99.9% in the test with SF-295 CNS; 96.3% with SF-539 CNS. Also, the figures for the growth with UACC-257 melanoma and in the test with M14 melanoma were 91.6% and 93.3%, respectively.

As for `N#CC1=C(N)Oc2c(ccc3cccnc23)C1c1ccccc1` (stereo not given), the growth was 17.7% with NCI-H23 lung; 54% with NCI-H226 lung; 39.2% in the test on NCI-H322M lung; 43.2% in the test with HOP-62 NSCLC; 16% in the test on NCI-H460 lung; 32.3% in the test with HOP-92 NSCLC. For the same compound, the growth with NCI-H522 lung was 20.3%; with A549/ATCC NSCLC it was 32%; with 786-0 renal it was 35.3%; with COLO 205 colon, 9.2% (active); with DU-145 prostate, 17.6%; with K-562 leukemia it was 17.2%. Also, the growth in the test on MALME-3M melanoma is 47.9%; in the test with MDA-MB-231 breast, 48.6%; in the test on RXF 393 renal, 4.49% (active); in the test on SF-268 CNS, 45.2%; in the test with SF-295 CNS it was 18.1%; in the test on SF-539 CNS, -39.6% (active). Besides, the growth in the test on UACC-257 melanoma was 74.4%; in the test on M14 melanoma, 20%.

For `COc1ccc(CNc2ccc3nc(CCC4CCCCC4)[nH]c3c2)cc1`, the growth was 77.5% in the test with NCI-H23 lung; 73.8% in the test on NCI-H226 lung; 91.2% with NCI-H322M lung; 75.8% in the test on HOP-62 NSCLC; 88.6% in the test on NCI-H460 lung; 38.3% in the test with HOP-92 NSCLC. Further, the growth was 67.1% with NCI-H522 lung; 80.2% with A549/ATCC NSCLC; 62.7% with 786-0 renal; -23.9% (active) in the test with COLO 205 colon; 83.4% in the test on DU-145 prostate; 19.6% in the test on K-562 leukemia. For the same compound, the growth in the test with MALME-3M melanoma was 59.4%; in the test with MDA-MB-231 breast, 79.7%; in the test on RXF 393 renal, 74.2%; in the test on SF-268 CNS, 71.4%; in the test with SF-295 CNS it was 91%; in the test with SF-539 CNS, 76.4%. Also, the growth was 75.3% in the test on UACC-257 melanoma and 75.7% in the test with M14 melanoma.

With `Nc1ncc(-c2ccc3ncnc(N4CCc5ccc(Cl)cc54)c3c2)cn1`, the growth in the test with NCI-H23 lung was 12.4%; with NCI-H226 lung it was 0.981% (active); in the test on NCI-H322M lung it was -15.4% (active); with HOP-62 NSCLC, -11.9% (active); in the test on NCI-H460 lung, 4.03% (active); in the test on HOP-92 NSCLC, -34.5% (active). Besides, the growth in the test on NCI-H522 lung is -15.7% (active); with A549/ATCC NSCLC, 0.08% (active); in the test with 786-0 renal, -0.891% (active); in the test on COLO 205 colon, -25.8% (active); with DU-145 prostate, 10%; in the test on K-562 leukemia it was 10.5%. Besides, the growth is -17.4% (active) with MALME-3M melanoma; -3.01% (active) in the test with MDA-MB-231 breast; -29.4% (active) with RXF 393 renal; 11.2% with SF-268 CNS; -7.57% (active) in the test on SF-295 CNS; -68.8% (active) with SF-539 CNS. The growth in the test on UACC-257 melanoma was 8.1% (active); in the test on M14 melanoma, 8.74% (active).

As to `CCCn1cnc2c(c1=N)C(c1ccc(Cl)cc1)c1sc3c(F)cccc3c1O2` (stereo not given), the growth with NCI-H23 lung is 81.8%; in the test with NCI-H226 lung it was 85.5%; in the test with NCI-H322M lung, 75.6%; in the test with HOP-62 NSCLC, 96.9%; in the test on NCI-H460 lung it was 66.2%; with HOP-92 NSCLC, 79.3%. The growth in the test on NCI-H522 lung is 69.7%; in the test with A549/ATCC NSCLC, 76%; in the test with 786-0 renal, 69.3%; in the test with COLO 205 colon, -67.9% (active); in the test with DU-145 prostate, 82.2%; with K-562 leukemia it was 29.1%. Besides, the growth with MALME-3M melanoma is 49.8%; in the test on MDA-MB-231 breast, 69.7%; in the test on RXF 393 renal, 72%; with SF-268 CNS, 83.8%; in the test on SF-295 CNS, 93.8%; in the test on SF-539 CNS, 85.6%. In addition, the growth with UACC-257 melanoma was 105%; in the test with M14 melanoma, 70.7%.

These data come from PubChem BioAssay (NCI).
